Data: PubChem BioAssay AID878 (University of Pittsburgh Molecular Library Screening Center, 2007)
The whole screen tested about 200,000 compounds, of which about 65 (0.03%) were called active.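 How the source made its calls: active means activation of at least 50% relative to the plate's high and low controls in the primary single-dose screen; inactive means activation below 50%.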 This excerpt belongs to a sample that is enriched for actives.

Experiment: compounds producing H2O2 with reducing agent – biochemical, NIH compound library profiling, artefact control for MLSCN library redox annotation, primary screen (AID 878);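 further: compound incubated with DTT at 0.8 mM final as the reducing agent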
Conditions: DTT-dependent redox cycling H2O2, phenol red/HRP absorbance; at 10 µM; stronger effect = higher value; 100% = 100 µM peroxide control, 0% = buffer

activation, inactive:
COc1ccc(/C=C(\C#N)C(=O)ONC2=NCCCCC2)cc1 -1.95%, O=C(CNC(=O)c1cc(=O)[nH]c2ccccc12)Nc1ccc(F)c(F)c1 0.25%, CCC(O)C1CCN(Cc2cn(-c3ccc(OC)cc3)nc2-c2cccc(F)c2)CC1 (stereo unspecified) -1.12%, CCC1=NN(C(=O)Cc2ccc([N+](=O)[O-])cc2)C(O)(c2ccc(Br)cc2)C1 (stereo unspecified) 0.2%, Oc1cccc2ccc(/C=C/c3ccc(Br)s3)nc12 -0.18%, O=C(C1=C[C@H](C2CC2)C[C@H](OCc2ccc(CO)cc2)O1)N1CCN(Cc2ccccc2)CC1 0.58%, O=C(/C=C/c1cccc([N+](=O)[O-])c1)NCCSCc1ccco1 -0.1%, O=C(Nc1cccc(S(=O)(=O)N2CCCCC2)c1)c1ccc2c(c1)OCO2 -0.11%, CCCCN1C(=O)/C(=C/C=C2/C=Cc3ccccc3N2CC)SC1=S 1.26%, CC(=O)N1Cc2ccccc2CC1C(=O)O (stereo unspecified) 0.61%, CCOc1ccc(N(CC(=O)NC2CCCCCC2)S(=O)(=O)c2c(C)[nH]c(=O)[nH]c2=O)cc1 -0.79%, Cc1ccc(OCC(=O)OC(C)CN(C)Cc2ccccc2)cc1 (stereo unspecified) -0.15%, COc1cc(CN2CCN(Cc3ccc(C)cc3)CC2)c([N+](=O)[O-])cc1OC -0.34%, COC(=O)c1c(C)[nH]c(C(=O)/C=C/c2ccc(Cl)cc2)c1C 0.44%, O=C(N/N=C1\CCSC1)c1cc(Cl)ccc1O -0.43%, O=C(Nc1cccc(C(F)(F)F)c1)c1ccc(N2CCNCC2)c([N+](=O)[O-])c1 2.54%, COn1c(-c2ccc(Cl)cc2Cl)nc2ncccc21 0.53%, CSc1ccc(/C=N\NC(=O)CC(=O)NC(C)C)cc1 -0.35%, C=CCn1c(COc2ccc(F)cc2)nnc1SCC(=O)Nc1cccc(S(N)(=O)=O)c1 -0.73%, CCn1c(=O)c(=O)n(CC)c2cc(S(=O)(=O)N3CCc4ccccc43)ccc21 -1.27%, O=C(c1cccs1)n1nc(NCc2ccccc2)nc1NCc1ccccc1 -0.21%, COc1ccccc1C(=O)Nc1ccc(OCc2nnc3c4ccccc4c(C)nn23)cc1 -0.13%, CC(CC(=O)O)CC(=O)NNC(=O)c1cccc(Br)c1 (stereo unspecified) 0.78%, O=C1c2cccc3c([N+](=O)[O-])ccc(c23)C(=O)N1CC1CCCO1 (stereo unspecified) -0.67%, CCOC(=O)C1(Cc2ccccc2C(F)(F)F)CCN(C(=O)c2cc(C)n(C)n2)CC1 -0.12%, COc1ccc([N+](=O)[O-])cc1NC(=O)c1ccc(N(Cc2ccccc2C)S(C)(=O)=O)cc1 2.05%
